Results taken from PubChem BioAssay (NCI).
About 83,000 compounds went through this panel and 20% of them were active in at least one assay; those are over-represented in the sample as a whole.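 Interpretation: 100, growth as untreated; towards 0, rising growth inhibition; 0, no net growth; 0 to -100, cell death. Compounds scoring below 10 were considered active.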 Unmarked numbers belong to inactive results. The source made the active and inactive calls.

Experiments:
Assay in all cases: NCI-60 one-dose screen, 48 h (100 = growth as untreated, 0 = no growth, -100 = all killed)
Conditions in all cases: 10 µM unless noted
NCI-H23 lung = test system: NCI-H23 lung
NCI-H226 lung = test system: NCI-H226 lung
NCI-H322M lung = test system: NCI-H322M lung
HOP-62 NSCLC = test system: HOP-62 NSCLC
NCI-H460 lung = test system: NCI-H460 lung
HOP-92 NSCLC = test system: HOP-92 NSCLC
NCI-H522 lung = test system: NCI-H522 lung
A549/ATCC NSCLC = test system: A549/ATCC NSCLC
786-0 renal = test system: 786-0 renal
COLO 205 colon = test system: COLO 205 colon
DU-145 prostate = test system: DU-145 prostate
K-562 leukemia = test system: K-562 leukemia
MALME-3M melanoma = test system: MALME-3M melanoma
MDA-MB-231 breast = test system: MDA-MB-231 breast
SF-268 CNS = test system: SF-268 CNS
SF-295 CNS = test system: SF-295 CNS
SF-539 CNS = test system: SF-539 CNS
UACC-257 melanoma = test system: UACC-257 melanoma
M14 melanoma = test system: M14 melanoma

Compound	growth (NCI-H23 lung)	growth (NCI-H226 lung)	growth (NCI-H322M lung)	growth (HOP-62 NSCLC)	growth (NCI-H460 lung)	growth (HOP-92 NSCLC)	growth (NCI-H522 lung)	growth (A549/ATCC NSCLC)	growth (786-0 renal)	growth (COLO 205 colon)	growth (DU-145 prostate)	growth (K-562 leukemia)	growth (MALME-3M melanoma)	growth (MDA-MB-231 breast)	growth (SF-268 CNS)	growth (SF-295 CNS)	growth (SF-539 CNS)	growth (UACC-257 melanoma)	growth (M14 melanoma)
CC(C)Sc1nc(NN)c(C#N)c(-c2ccccc2)n1	100%	100%	91.1%	102%	98.6%	83.5%	94.7%	102%	97.8%	114%	108%	101%	95.7%	99.3%	100%	98.7%	89.9%	102%	108%
COc1cc(-c2cc(=O)oc3cc(O)ccc23)cc(OC)c1OC	88.1%	87.3%	96.7%	87.6%	69.5%	54.2%	80.2%	90.1%	99.7%	99.4%	96.3%	66.2%	90.1%	89.3%	88.7%	93.4%	93.4%	99.3%	98.3%
Clc1ccc(N2N=C(c3cccc(Nc4ccncc4)c3)CC2c2ccc3c(c2)OCO3)cc1 (configuration not stated)	83.6%	82.5%	68.6%	42.4%	-65.4% (active)	47.9%	57.2%	36.4%	56.9%	-52.8% (active)	41.9%	5.23% (active)	25.5%	37.8%	63.1%	39%	81.9%	86%	-52.4% (active)
COC(=O)Nc1ccc(NC(=O)OC)cc1	97.6%	96.7%	100%	77.7%	106%	84.7%	73.6%	69.7%	93.3%	111%	110%	103%	105%	120%	103%	99.7%	106%	66.3%	83.7%
C#Cc1cccc(NC(=O)Nc2cccc(N=C=S)c2)c1	99.3% [8.25 µM]	101% [8.25 µM]	95.1% [8.25 µM]	115% [8.25 µM]	112% [8.25 µM]	106% [8.25 µM]	90.9% [8.25 µM]	90.8% [8.25 µM]	95.4% [8.25 µM]	130% [8.25 µM]	107% [8.25 µM]	107% [8.25 µM]	90.6% [8.25 µM]	94.5% [8.25 µM]	95.4% [8.25 µM]	101% [8.25 µM]	102% [8.25 µM]	102% [8.25 µM]	98.5% [8.25 µM]
COc1ccccc1Nc1cc(O)c2c(=O)cc(-c3ccccc3)oc2c1	51.5%	76.8%	80.1%	35.6%	11.4%	62.2%	7.64% (active)	33.7%	49.2%	76.8%	45.6%	11.6%	44.1%	39.2%	44.9%	25.9%	28.3%	54%	20.8%
CSc1nnc2c(=O)n(C)c(=O)n(C)c2n1	108%	93.2%	88.9%	116%	114%	68.1%	103%	104%	116%	97.8%	100%	86.1%	114%	105%	108%	130%	109%	123%	102%
COc1nc(N)nc(-n2c(-c3ccc(C)cc3)nc3ccccc32)c1NCc1ccc(C)cc1	95.6%	89%	90.2%	86.5%	105%	78.2%	79.9%	78.4%	90.3%	108%	103%	87.2%	105%	80.4%	94.9%	92.8%	98.3%	100%	95.6%
